Assay results as given in PubChem BioAssay (NCATS).
Records with an inconclusive call do not appear. The source made the active and inactive calls. Calls follow the shape of the dose curve; as a rule, active = well fitted curve in the direction sought with a large enough effect; inconclusive = small, poorly fitted or top-dose-only effect, or another doubt; inactive = no such curve, though single readings can be large; an effect the other way counts as inactive or inconclusive.

Key:
[1] = Quantitative High-Throughput drug screen in 47 multiple myeloma cell lines against the NCATS MIPE library collection: Karpas25_ECACC cell viability assay (AID 1918968; also: nearly all actives have a fitted effect of over 35% in size); conditions: Karpas25 myeloma viability, CellTiter-Glo ATP, 48 h; series mostly up to 45.8 µM
How it was run: (§1)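 CellTiter-Glo ATP luminescence gave viability after 48 h compound treatment at 37C of 500 multiple myeloma cells per well. Normalisation used DMSO-only wells as 100% and media-only wells as 0% viability; primary qHTS of approved and investigational drugs.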

[2] = Quantitative High-Throughput drug screen in 47 multiple myeloma cell lines against the NCATS MIPE library collection: KMS27_JCRB cell viability assay (AID 1918970); conditions: KMS27 myeloma cells, CellTiter-Glo ATP viability, 48 h; series mostly up to 45.8 µM; also: nearly all actives have a fitted effect of over 30% in size
How it was run: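 Luminescent ATP read-out (CellTiter-Glo, 5 min at room temperature) after 48 h compound exposure of 500 KMS27_JCRB cells per well; DMSO wells define full viability and media-only wells zero.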

[3] = Quantitative High-Throughput drug screen in 47 multiple myeloma cell lines against the NCATS MIPE library collection: KMS12BM_JCRB cell viability assay (AID 1918971); conditions: KMS12BM myeloma viability, CellTiter-Glo ATP, 48 h; series mostly up to 45.8 µM; also: nearly all actives have a fitted effect of over 35% in size
How it was run: (§2)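 Inhibition of cell viability is measured here. Each line was plated at 500 cells per well, treated with MIPE 4.0 drugs, kept 48 hours at 37C, then assayed for ATP content by CellTiter-Glo luminescence.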

[4] = Quantitative High-Throughput drug screen in 47 multiple myeloma cell lines against the NCATS MIPE library collection: KMS12PE_JCRB cell viability assay (AID 1918972); conditions: KMS12PE myeloma viability, CellTiter-Glo ATP, 48 h; series mostly up to 45.8 µM; also: nearly all actives have a fitted effect of over 30% in size
How it was run: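 Myeloma cell lines, 500 cells per well, exposed to MIPE 4.0 library compounds for 48 h at 37C, 5% CO2. Viability from ATP by CellTiter-Glo luminescence; normalised to DMSO (100%) and media-only (0%) wells.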

[5] = Quantitative High-Throughput drug screen in 47 multiple myeloma cell lines against the NCATS MIPE library collection: KMS21BM_JCRB cell viability assay (AID 1918974); conditions: ATP luminescence, 48 h; viability: at 45.8 µM (top of the series) unless noted
How it was run: as §1

[6] = Quantitative High-Throughput drug screen in 47 multiple myeloma cell lines against the NCATS MIPE library collection: KMS26_JCRB cell viability assay (AID 1918975); conditions: KMS26 myeloma cells viability, CellTiter-Glo ATP, 48 h; series mostly up to 45.8 µM; also: nearly all actives have a fitted effect of over 45% in size
How it was run: as §2

[7] = Quantitative High-Throughput drug screen in 47 multiple myeloma cell lines against the NCATS MIPE library collection: MM1S_ATCC cell viability assay (AID 1918980); conditions: MM1S myeloma viability, CellTiter-Glo ATP luminescence, 48 h; series mostly up to 45.8 µM; also: nearly all actives have a fitted effect of over 45% in size
How it was run: (§3)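 500 cells/well per myeloma line exposed to pinned MIPE 4.0 compounds for 48 h at 37 °C, 5% CO2. Viability read as ATP by CellTiter-Glo luminescence, normalised to DMSO-only (100%) and media-only (0%) wells.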

[8] = Quantitative High-Throughput drug screen in 47 multiple myeloma cell lines against the NCATS MIPE library collection: MM1R_ATCC cell viability assay (AID 1918981); conditions: MM1R multiple myeloma cells, CellTiter-Glo viability, 48 h; series mostly up to 45.8 µM; also: nearly all actives have a fitted effect of over 35% in size
How it was run: as §3

[9] = Quantitative High-Throughput drug screen in 47 multiple myeloma cell lines against the NCATS MIPE library collection: KMS28PE_JCRB cell viability assay (AID 1918983); conditions: KMS28PE multiple myeloma viability, CellTiter-Glo ATP, 48 h; series mostly up to 45.8 µM; also: nearly all actives have a fitted effect of over 35% in size
How it was run: as §3

[10] = Quantitative High-Throughput drug screen in 47 multiple myeloma cell lines against the NCATS MIPE library collection: L363_DSMZ cell viability assay (AID 1918984); conditions: L363 myeloma viability, CellTiter-Glo ATP luminescence, 48 h; series mostly up to 45.8 µM; also: nearly all actives have a fitted effect of over 40% in size
How it was run: as §3

[11] = Quantitative High-Throughput drug screen in 47 multiple myeloma cell lines against the NCATS MIPE library collection: H1112_PLB cell viability assay (AID 1918967; also: nearly all actives have a fitted effect of over 30% in size); conditions: H1112 myeloma cells viability, ATP luminescence, 48 h; series mostly up to 45.8 µM
How it was run: as §1

[12] = Quantitative High-Throughput drug screen in 47 multiple myeloma cell lines against the NCATS MIPE library collection: OCIMY1_PLB cell viability assay (AID 1918979); conditions: OCI-MY1 myeloma viability, CellTiter-Glo ATP, 48 h; series mostly up to 45.8 µM; also: nearly all actives have a fitted effect of over 35% in size
How it was run: as §3

[13] = Quantitative High-Throughput drug screen in 47 multiple myeloma cell lines against the NCATS MIPE library collection: NCIH929_DSMZ cell viability assay (AID 1918978); conditions: NCI-H929 myeloma viability, CellTiter-Glo ATP, 48 h; series mostly up to 45.8 µM; also: nearly all actives have a fitted effect of over 35% in size
How it was run: as §3

[14] = Quantitative High-Throughput drug screen in 47 multiple myeloma cell lines against the NCATS MIPE library collection: MMM1_PLB cell viability assay (AID 1918976); conditions: MMM1 myeloma cells viability, CellTiter-Glo, 48 h; series mostly up to 45.8 µM; also: nearly all actives have a fitted effect of over 35% in size
How it was run: as §3

[15] = Quantitative High-Throughput drug screen in 47 multiple myeloma cell lines against the NCATS MIPE library collection: MOLP8_DSMZ cell viability assay (AID 1918977); conditions: MOLP8 myeloma viability, CellTiter-Glo ATP luminescence, 48 h; series mostly up to 45.8 µM; also: nearly all actives have a fitted effect of over 45% in size
How it was run: as §3

[16] = Quantitative High-Throughput drug screen in 47 multiple myeloma cell lines against the NCATS MIPE library collection: LP1_DSMZ cell viability assay (AID 1918982); conditions: LP1 myeloma viability, CellTiter-Glo ATP luminescence, 48 h; series mostly up to 45.8 µM; also: nearly all actives have a fitted effect of over 35% in size
How it was run: as §3

[17] = Quantitative High-Throughput drug screen in 47 multiple myeloma cell lines against the NCATS MIPE library collection: KMS20_JCRB cell viability assay (AID 1918973); conditions: CellTiter-Glo ATP, 48 h; series mostly up to 45.8 µM; also: nearly all actives have a fitted effect of over 45% in size
How it was run: as §1

Measured: Potency
Potency is read from the fitted curve at half-maximal effect.

CCOc1cc(N2CCC(O)CC2)ccc1Nc1ncc2c(n1)N(C)c1ccccc1C(=O)N2C
active: [1] 9.35 µM | [2] 0.187 µM | [3] 11.8 µM | [4] 1.05 µM | [5] 0.526 µM | [6] 4.18 µM | [7] 5.26 µM | [8] 16.6 µM | [9] 16.6 µM | [10] 0.526 µM

Cc1cc(Nc2nc(N[C@@H](C)c3ncc(F)cn3)ncc2Cl)n[nH]1
inactive: [12]
active: [11] 3.32 µM | [6] 26.4 µM | [7] 3.32 µM | [8] 26.4 µM | [9] 20.9 µM

Cc1[nH]c(=O)c(C#N)cc1-c1ccncc1
active: [1] 9.35 µM | [2] 1.32 µM | [13] 10.5 µM
inactive: [6] | [12] | [8] | [9] | [10]

CO[C@@H]1[C@H](N(C)C(=O)c2ccccc2)C[C@H]2O[C@]1(C)n1c3ccccc3c3c4c(c5c6ccccc6n2c5c31)C(=O)NC4
active: [1] 2.35 µM | [2] 1.32 µM | [3] 9.35 µM | [4] 0.935 µM | [5] 0.166 µM | [6] 3.72 µM | [14] 2.64 µM | [15] 1.32 µM | [13] 0.935 µM | [7] 4.69 µM | [8] 2.09 µM | [9] 5.26 µM | [10] 1.66 µM

c1ccc([C@H]2CN3CCSC3=N2)cc1
inactive: [1] | [2] | [3] | [5] | [6] | [13] | [12] | [8] | [16] | [9] | [10]

CC(C)(C)OC(=O)CN(Cc1ccc(Cl)cc1)Cc1ccc([N+](=O)[O-])s1
inactive: [2] | [4] | [13] | [12] | [8]
active: [14] 20.9 µM | [16] 18.7 µM | [9] 20.9 µM

Nc1cccc(S(=O)(=O)N2CCCN(S(=O)(=O)c3ccc4c(c3)OCCO4)CC2)c1
inactive: [2] | [4] | [6] | [15] | [13]
active: [7] 14.8 µM | [8] 11.8 µM | [16] 16.6 µM

OC(CN1CCC(Cc2ccc(F)cc2)CC1)c1ccc(Cl)cc1 (centres undefined)
inactive: [11] | [2] | [4] | [5] | [6] | [15] | [13] | [16] | [10]

CN[C@@H](C)C(=O)N[C@H]1CCCC[C@H]2CC[C@@H](C(=O)N[C@@H](c3ccccc3)c3cn(CCCCc4ccc(CCCCn5cc([C@@H](NC(=O)[C@@H]6CC[C@@H]7CCCC[C@H](NC(=O)[C@H](C)NC)C(=O)N76)c6ccccc6)nn5)cc4)nn3)N2C1=O
inactive: [3] | [15] | [12] | [9]
active: [2] 18.7 µM | [4] 4.69 µM | [17] 4.18 µM | [13] 8.33 µM | [7] 18.7 µM

CCOc1cc(C=C2C(=O)N(c3ccccc3)N=C2C)cc(Cl)c1OCC(=O)OC
active: [1] 8.33 µM | [6] 20.9 µM | [13] 2.64 µM | [7] 7.43 µM | [8] 23.5 µM | [9] 6.62 µM
inactive: [15] | [16]

CC1(C)SCCN(S(=O)(=O)c2ccc(OCC#CCO)cc2)[C@@H]1C(=O)NO
active: [6] 2.96 µM | [14] 1.87 µM | [16] 16.6 µM
inactive: [11] | [2] | [12]

CCOC(=O)N[C@@H]1CC[C@@H]2[C@@H](C1)C[C@H]1C(=O)O[C@H](C)[C@H]1[C@@H]2C=Cc1ccc(-c2cccc(F)c2)cn1
active: [2] 18.7 µM | [4] 14.8 µM | [8] 20.9 µM
inactive: [6] | [15]

COc1ccc(C2=N[C@H](c3ccc(Cl)cc3)[C@H](c3ccc(Cl)cc3)N2C(=O)N2CCNC(=O)C2)c(OC(C)C)c1
active: [11] 18.7 µM | [3] 20.9 µM | [6] 16.6 µM | [15] 8.33 µM | [13] 5.26 µM | [7] 2.09 µM | [8] 2.35 µM | [10] 0.059 µM
inactive: [16] | [9]

COc1cc(Nc2ncc3c(n2)-c2ccc(Cl)cc2C(c2c(F)cccc2OC)=NC3)ccc1C(=O)O
inactive: [11] | [13] | [12] | [8] | [16] | [10]

Cn1cc(-c2ccc3nnc(C(F)(F)c4ccc5ncccc5c4)n3n2)cn1
active: [1] 18.7 µM | [3] 23.5 µM | [4] 20.9 µM | [7] 8.33 µM
inactive: [13] | [12] | [9]

CCOc1ccc(Cc2cc([C@@H]3O[C@H](CO)[C@@H](O)[C@H](O)[C@@H]3O)ccc2Cl)cc1
inactive: [6] | [13] | [8] | [16] | [9]
active: [1] 18.7 µM | [2] 16.6 µM | [4] 26.4 µM | [10] 18.7 µM

COc1ccc(CCN2CCN(CCCc3ccccc3)CC2)cc1OC
active: [5] 3.32 µM
inactive: [11] | [3] | [15] | [13] | [8] | [9]

C[C@]1(c2nc3c(C(N)=O)cccc3[nH]2)CCCN1
inactive: [8] | [9]
active: [13] 23.5 µM | [7] 4.69 µM

Nc1nc2c(ncn2COCCO)c(=O)[nH]1
inactive: [2] | [6] | [15] | [13] | [16] | [9] | [10]

CC[C@@H](C)[C@H](NC(=O)[C@H](CC1CCCCC1)NC(=O)c1ccno1)C(=O)N1CCC2(CCc3ccccc32)CC1
active: [14] 11.8 µM | [12] 16.6 µM | [8] 13.2 µM | [16] 9.35 µM
inactive: [2] | [4]

Cc1cccc(-c2nn(C(=S)Nc3ccccc3)cc2-c2ccnc3ccccc23)n1
inactive: [2] | [4] | [12]
active: [11] 16.6 µM | [3] 14.8 µM | [6] 6.62 µM | [14] 16.6 µM | [13] 2.35 µM | [7] 16.6 µM | [16] 20.9 µM | [9] 18.7 µM

COc1ccc2nc(S(=O)Cc3ncc(C)c(OC)c3C)[nH]c2c1 (centres undefined)
active: [13] 10.5 µM | [7] 18.7 µM
inactive: [1] | [6] | [16]

Cn1c(=O)c(F)c(Nc2ccc(I)cc2F)c2c(=O)n(C[C@@H](O)CO)cnc21
active: [1] 13.2 µM | [2] 1.87 µM | [4] 18.7 µM
inactive: [6] | [15] | [12] | [8] | [16] | [9]

COc1c(Cl)cc2c([nH]c3cnccc32)c1NC(=O)c1cccnc1C
inactive: [15] | [12]
active: [2] 11.8 µM | [3] 14.8 µM | [4] 20.9 µM | [6] 13.2 µM | [13] 0.743 µM | [8] 14.8 µM | [16] 7.43 µM | [10] 0.743 µM

CC1(C)Cc2c(-c3ccccc3)c(-c3ccc(Cl)cc3)c(CC(=O)O)n2C1
active: [3] 20.9 µM | [15] 20.9 µM | [7] 26.4 µM

NC(=O)c1ccc(-c2nc(-c3ccc4c(c3)OCO4)c(-c3ccccn3)[nH]2)cc1
active: [8] 7.43 µM
inactive: [11] | [2] | [4] | [15] | [13] | [7]

CN(C)C(=O)c1ccc(S(=O)(=O)c2ccc(NC(=O)[C@@](C)(O)C(F)(F)F)c(Cl)c2)cc1
inactive: [15]
active: [1] 3.72 µM | [2] 14.8 µM | [14] 8.33 µM | [8] 14.8 µM | [10] 10.5 µM

Nc1ncnc2nc(-c3ccc(N4CCOCC4)nc3)cc(-c3cccc(Br)c3)c12
active: [13] 14.8 µM | [7] 23.5 µM
inactive: [2] | [4] | [6] | [12]

c1ccc(-c2nn3c(c2-c2ccnc4cc(OCCN5CCOCC5)ccc24)CCC3)nc1
inactive: [2] | [6]
active: [11] 4.18 µM | [3] 26.4 µM | [9] 23.5 µM
